Data taken from PubChem BioAssay (NCI).
Compounds without any hit were thinned out: in the full panel of roughly 79,000, 15% have a hit. Unmarked numbers belong to inactive results. The source made the active and inactive calls. Rule as the data show it: active = growth inhibition above about 70%; inactive = the rest.

assay: NCI Yeast Anticancer Drug Screen. Data for the sgs1 mgt1 strain (AID 161);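 also: 0% = growth of cultures given vehicle only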; conditions: S. cerevisiae sgs1 mgt1 strain, at 50.0 µM (retest, dose inferred, filed as 5.0), active compounds read high
Outline: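 Read-out: growth inhibition vs vehicle controls. Cells: mutant yeast strain deficient in DNA damage repair.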

Compound	growth inhibition
O=C(/C=C/c1cccc(Cl)c1)c1ccccc1	99% (active)
COc1cccc(N2C(=O)C3CC(CC(C)(C)C)c4c([nH]c5ccccc45)C3C2=O)c1 (stereo not given)	20%
O=C1c2ccccc2NC(=O)C2C1C(c1ccccc1)CC2(O)c1ccccc1 (stereo not given)	70% (active)
CCOC(=O)C1SC(=Nc2ccc(Cl)cc2)N=C1C (stereo not given)	71% (active)
COC(=O)c1nc(=S)[nH]c(C(=O)OC)c1C(=O)c1ccccn1	87% (active)
Cn1c2c(c3ccccc31)CCN1C[C@@H]3CCCC[C@H]3C[C@@H]21	-1%
CCCCCCCCCCCC1=NCCN1CCNCCCC	96% (active)
CN=C(N)N/N=C(\C)c1ccc2c(c1)Cc1cc(/C(C)=N/NC(N)=NC)ccc1-2	98% (active)
O=C(Nc1ccccc1)OCCc1ccc(Br)cc1	-11%
CN(C)CC/C(=N\Nc1ccc(Cl)cc1)c1ccccc1	99% (active)
O=C1Nc2ccccc2/C1=N\N=c1/scc(-c2ccccc2)n1-c1ccccc1	61%
CC(C)(C)C(=O)CC(=O)C(F)(F)C(F)(F)C(F)(F)F.CC(C)(C)C(=O)CC(=O)C(F)(F)C(F)(F)C(F)(F)F.CC(C)(C)C(=O)CC(=O)C(F)(F)C(F)(F)C(F)(F)F.[Fe]	88% (active)
COc1cc(N=Nc2cccc(S(N)(=O)=O)c2)c2ccccc2c1N	99% (active)
O=C(/C=C/C(=O)OCCCl)OCCCl	62%
CCc1ccccc1NC(=O)C1=C(C)NC(C)=C(C(=O)Nc2c(CC)cccc2CC)C1c1ccc2c(c1)OCO2 (stereo not given)	29%
